Where “and” joins values, the source holds several entries; their conditions need not be identical. Identical values can stand only once. Inconclusive results are not listed. More than one record can exist for a structure, and the calls need not agree. Calls of active or inactive are those of the source. Unless noted, calls come from the whole dose curve; as a rule, active = well fitted curve in the direction sought with a large enough effect in the repeat runs; inconclusive = weak or mixed curves; inactive = no such curve, though single readings can be large; an effect the other way counts as inactive or inconclusive.
Tests used:
[1] = qHTS assay to identify small molecule agonists of the estrogen receptor beta (ER-beta) signaling pathway - cell viability counter screen (AID 1259380); note: nearly all actives have a fitted effect of over 30% in size; note: potency is the fitted concentration of half-maximal effect
Outline: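 Same-well viability counter screen. Cells: ER-beta-UAS-bla HEK293T, plated 6 hr before compound, in 2% charcoal-stripped FBS. Compound exposure 16 hr, 37C; viability by CellTiter-Glo luminescence after 30 min at room temperature.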

[2] = qHTS assay to identify small molecule antagonists of the estrogen receptor beta (ER-beta) signaling pathway - cell viability counter screen (AID 1259382);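 note: HEK293T cells carrying ER-beta-UAS-bla reporter stimulated with estradiol; series mostly up to about 92 µM; nearly all actives have a fitted effect of over 55% in size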
Outline: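 Following a 6 hr plating period, HEK293T cells carrying a UAS-driven beta-lactamase reporter under ER-beta control received compounds and 1nM E2 (final). After 16 hr at 37C and 2 hr substrate loading, CellTiter-Glo luminescence indicated viability.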

[3] = target: Estrogen receptor (Homo sapiens) (UniProt P03372); assay: qHTS assay to identify small molecule agonists of the estrogen receptor alpha (ER-alpha) signaling pathway in the presence of an antagonist (AID 1259383; calls by dose curve; note: top concentration of the series differs between compounds; nearly all actives have a fitted effect of over 15% in size)
Chain of Estrogen receptor (Homo sapiens) (P03372 whole entry, looked up): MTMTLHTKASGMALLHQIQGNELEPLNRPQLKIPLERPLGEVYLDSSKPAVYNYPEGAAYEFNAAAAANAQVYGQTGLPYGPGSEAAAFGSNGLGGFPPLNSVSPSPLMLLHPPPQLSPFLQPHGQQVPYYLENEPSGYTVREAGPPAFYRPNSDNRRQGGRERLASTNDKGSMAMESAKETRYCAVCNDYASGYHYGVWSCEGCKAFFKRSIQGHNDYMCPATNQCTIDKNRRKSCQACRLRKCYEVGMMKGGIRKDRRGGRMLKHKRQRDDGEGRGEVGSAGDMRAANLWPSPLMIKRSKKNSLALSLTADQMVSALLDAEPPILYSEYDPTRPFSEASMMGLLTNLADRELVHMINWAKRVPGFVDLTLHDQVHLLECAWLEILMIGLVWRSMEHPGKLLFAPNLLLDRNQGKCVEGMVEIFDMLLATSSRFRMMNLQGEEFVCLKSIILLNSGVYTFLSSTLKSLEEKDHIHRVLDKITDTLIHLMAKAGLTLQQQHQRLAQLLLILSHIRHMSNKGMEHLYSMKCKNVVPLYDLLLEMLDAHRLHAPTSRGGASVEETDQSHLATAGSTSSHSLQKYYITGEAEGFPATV
Outline: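 Cells are hormone-deprived for 5 days (charcoal-stripped FBS, no phenol red), plated for 24hr, spiked with 10.0nM ICI-182,780, then dosed at 15 concentrations. After 22hr at 37C, ONE-Glo luminescence reports ERE-luciferase activity.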

[4] = qHTS assay to identify small molecule agonists or antagonists of the thyroid stimulating hormone receptor (TSHR) signaling pathway - wild type cell line counter screen (AID 1259384; calls by dose curve)
Outline: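 Counter screen in untransfected Hek293: compounds (15-point titration, triplicate) plus phosphodiesterase inhibitor Ro20-1724 added after 18 h plating; 30 min RT. Intracellular cAMP via competitive d2/cryptate immunoassay, 1 h incubation.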

[5] = target: Thyrotropin receptor (Homo sapiens) (UniProt P16473); assay: qHTS assay to identify small molecule antagonists of the thyroid stimulating hormone receptor (TSHR) signaling pathway (AID 1259385; calls by dose curve; note: nearly all actives have a fitted effect of over 20% in size)
Chain of Thyrotropin receptor (Homo sapiens) (P16473 whole entry, looked up): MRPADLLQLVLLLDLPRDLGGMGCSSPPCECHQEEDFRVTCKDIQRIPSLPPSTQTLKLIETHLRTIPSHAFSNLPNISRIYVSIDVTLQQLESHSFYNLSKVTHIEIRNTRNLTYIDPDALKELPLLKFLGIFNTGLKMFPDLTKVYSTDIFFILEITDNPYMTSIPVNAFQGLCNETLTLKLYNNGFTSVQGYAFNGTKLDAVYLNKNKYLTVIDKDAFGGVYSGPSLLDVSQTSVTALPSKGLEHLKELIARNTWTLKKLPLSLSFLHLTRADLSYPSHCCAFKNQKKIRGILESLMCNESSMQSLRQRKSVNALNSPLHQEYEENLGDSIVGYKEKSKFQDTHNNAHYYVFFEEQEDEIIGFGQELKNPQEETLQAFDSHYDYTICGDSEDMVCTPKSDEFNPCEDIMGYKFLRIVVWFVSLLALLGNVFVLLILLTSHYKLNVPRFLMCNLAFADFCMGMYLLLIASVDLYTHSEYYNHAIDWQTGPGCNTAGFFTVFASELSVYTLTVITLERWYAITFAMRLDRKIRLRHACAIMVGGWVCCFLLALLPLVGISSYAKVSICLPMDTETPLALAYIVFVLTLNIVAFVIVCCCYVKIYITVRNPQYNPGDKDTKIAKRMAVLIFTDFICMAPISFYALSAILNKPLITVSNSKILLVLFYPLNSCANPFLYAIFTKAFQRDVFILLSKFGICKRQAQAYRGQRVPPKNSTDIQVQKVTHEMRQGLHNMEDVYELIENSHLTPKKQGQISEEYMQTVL
Outline: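 Antagonist mode: compound-treated TSHR-expressing HEK293 cells were stimulated with 1.5 ng/mL TSH (final) in presence of Ro20-1724 for 30 min at RT. HTRF cAMP detection after 1 h; each compound tested at 15 concentrations, triplicate.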

[6] = qHTS assay to identify small molecule agonists of the estrogen receptor alpha (ER-alpha) signaling pathway in the presence of an antagonist - cell viability counter screen (AID 1259386);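 note: cells exposed to compounds for 22 h at 37 °C before the viability read; nearly all actives have a fitted effect of over 30% in size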; note: potency is the fitted concentration of half-maximal effect
Outline: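 Cells are starved of estrogens for 5 days in charcoal-stripped serum, seeded for 24hr and co-treated with ICI-182,780 (10.0nM final) and test compounds. After 22hr at 37C, viability is read as CellTiter-Fluor fluorescence.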

[7] = target: Progesterone receptor (Homo sapiens) (UniProt P06401); assay: qHTS assay to identify small molecule agonists of the progesterone receptor (PR) signaling pathway (AID 1346784; calls by dose curve; note: nearly all actives have a fitted effect of over 30% in size; note: potency is the fitted concentration of half-maximal effect)
Chain of Progesterone receptor (Homo sapiens) (P06401 whole entry, looked up): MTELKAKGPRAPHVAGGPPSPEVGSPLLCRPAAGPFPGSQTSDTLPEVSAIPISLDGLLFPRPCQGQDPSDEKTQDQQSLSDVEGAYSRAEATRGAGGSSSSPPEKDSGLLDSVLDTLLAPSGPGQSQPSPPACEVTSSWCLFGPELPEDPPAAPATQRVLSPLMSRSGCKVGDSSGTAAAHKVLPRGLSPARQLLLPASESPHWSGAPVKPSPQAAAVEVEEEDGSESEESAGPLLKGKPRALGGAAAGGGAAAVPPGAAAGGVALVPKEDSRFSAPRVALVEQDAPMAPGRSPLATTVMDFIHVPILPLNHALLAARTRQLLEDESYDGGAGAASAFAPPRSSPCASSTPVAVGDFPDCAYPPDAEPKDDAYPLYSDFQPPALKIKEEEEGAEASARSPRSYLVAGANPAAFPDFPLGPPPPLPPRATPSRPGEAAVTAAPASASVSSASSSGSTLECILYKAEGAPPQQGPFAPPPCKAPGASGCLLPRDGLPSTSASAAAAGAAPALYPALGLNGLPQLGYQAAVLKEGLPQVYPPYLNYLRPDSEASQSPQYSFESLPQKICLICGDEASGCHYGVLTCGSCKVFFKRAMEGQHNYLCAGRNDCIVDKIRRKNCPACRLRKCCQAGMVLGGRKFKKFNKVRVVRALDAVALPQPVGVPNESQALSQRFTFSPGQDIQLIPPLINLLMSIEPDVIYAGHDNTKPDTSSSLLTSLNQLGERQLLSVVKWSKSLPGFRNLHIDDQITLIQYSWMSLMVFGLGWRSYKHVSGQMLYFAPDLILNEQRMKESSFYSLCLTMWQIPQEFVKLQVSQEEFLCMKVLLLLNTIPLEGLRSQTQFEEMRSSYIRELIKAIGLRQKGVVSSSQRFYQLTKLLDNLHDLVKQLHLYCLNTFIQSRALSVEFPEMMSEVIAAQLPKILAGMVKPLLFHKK
Outline: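 Compounds were tested for PR agonism in HEK 293T cells bearing a beta-lactamase gene under UAS control. Treatment lasted 16 hr at 37C; signal came from fluorescence of a FRET substrate.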

[8] = target: Progesterone receptor (Homo sapiens) (UniProt P06401); assay: qHTS assay to identify small molecule antagonists of the progesterone receptor (PR) signaling pathway (AID 1346795; active = well fitted inhibition curve with a large enough effect in the signal ratio in the repeat runs, not every such curve was filed as active; the % refers to the signal ratio; note: potency is the fitted concentration of half-maximal effect)
Outline: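 In HEK293T cells bearing the PR-UAS-bla reporter, compound effects on promegestone-driven (1 nM) beta-lactamase expression are assessed after 16 hr using a fluorescent FRET substrate incubated 2 hr at room temperature.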

[9] = qHTS assay to identify small molecule antagonists of the progesterone receptor (PR) signaling pathway - cell viability counter screen (AID 1346798); note: series mostly up to about 92 µM; nearly all actives have a fitted effect of over 50% in size
Outline: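 Following a 4 hr attachment, PR-UAS-bla HEK293T cells in charcoal-stripped FBS medium were exposed to compounds with R5020 for 16 hr; CellTiter-Glo was added and luminescence read after 30 min at room temperature.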

[10] = qHTS assay to identify small molecule agonists of the progesterone receptor (PR) signaling pathway - cell viability counter screen (AID 1346799; calls by dose curve; note: nearly all actives have a fitted effect of over 45% in size)
Outline: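 Here, 3,000 PR-UAS-bla HEK293T cells per well were treated with compounds for 16 hr after a 6 hr preincubation at 37C and 5% CO2; cell viability is the CellTiter-Glo luminescence signal.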

[11] = qHTS assay to identify small molecule antagonists of the TGF-beta/Smad signaling pathway - cell viability counter screen (AID 1346824); note: nearly all actives have a fitted effect of over 50% in size
Outline: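 Cytotoxicity counter-screen run in the same wells as the beta-lactamase Smad reporter read: CellTiter-Glo luminescence after 30 min at room temperature. HEK 293T SBE-bla cells had 5 hr compound exposure at 37 C with TGF-beta1 (0.25 ng/mL stock).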

[12] = qHTS assay to identify small molecule agonists of the TGF-beta/Smad signaling pathway - cell viability counter screen (AID 1346829); note: top concentration of the series differs between compounds; nearly all actives have a fitted effect of over 45% in size
Outline: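 Luminescence from CellTiter-Glo, read after a 30 min room-temperature incubation, gives cell viability of SBE-bla HEK 293T cells treated 5 hr with compounds at 37 C.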

[13] = target: Thyrotropin-releasing hormone receptor (Homo sapiens) (UniProt P34981); assay: qHTS assay to identify small molecule antagonists of the thyrotropin-releasing hormone receptor (TRHR) signaling pathway (AID 1346877; active = well fitted inhibition curve with a large enough effect in the repeat runs, not every such curve was filed as active; note: series mostly up to about 51 µM)
Chain of Thyrotropin-releasing hormone receptor (Homo sapiens) (P34981 whole entry, looked up): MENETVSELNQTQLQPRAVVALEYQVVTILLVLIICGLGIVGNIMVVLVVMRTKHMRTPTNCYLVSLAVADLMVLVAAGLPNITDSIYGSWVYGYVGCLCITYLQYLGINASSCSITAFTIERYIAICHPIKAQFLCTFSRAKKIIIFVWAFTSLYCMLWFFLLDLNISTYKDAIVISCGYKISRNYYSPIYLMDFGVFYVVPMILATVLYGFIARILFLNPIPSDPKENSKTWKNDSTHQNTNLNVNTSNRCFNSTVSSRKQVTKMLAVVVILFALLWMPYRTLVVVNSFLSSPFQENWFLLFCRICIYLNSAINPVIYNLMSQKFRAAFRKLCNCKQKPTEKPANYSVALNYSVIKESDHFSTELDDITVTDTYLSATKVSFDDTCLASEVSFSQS
Outline: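 Cells (TRHR-HEK293) are plated and kept 18 h at 37 °C/5% CO2. A calcium-sensitive dye is added for 2 h, compound follows for 5 min at room temperature, and TRH is then given at 1 nM final.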

[14] = target: Thyrotropin-releasing hormone receptor (Homo sapiens) (UniProt P34981); assay: qHTS assay to identify small molecule agonists of the thyrotropin-releasing hormone receptor (TRHR) signaling pathway (AID 1346891; calls by dose curve; note: series mostly up to about 58 µM)
Outline: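 Screening of agonists relied on calcium signalling in HEK293 cells expressing human TRHR: dye loading 2 h at 37 °C preceded compound addition and a 3-min fluorescence time course.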

[15] = Human pregnane X receptor (PXR) small molecule agonists, qHTS cell viability counter screen (AID 1346977); note: nearly all actives have a fitted effect of over 50% in size; note: potency is the fitted concentration of half-maximal effect
Outline: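 Tox21 qHTS format; PXR-Luc HepG2, 2,000/well, charcoal-stripped FBS 5%. Cpd exposure 24hr. Read: CellTiter-Fluor fluorescence, multiplexed with luciferase.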

[16] = Caspase-3/7 induction in HepG2 cells by small molecules, qHTS assay (AID 1346978); note: nearly all actives have a fitted effect of over 15% in size
Outline: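 Caspase-3/7 induction was measured by Caspase-Glo 3/7 luminescence (30 min, room temperature) after a 17 hr compound exposure of wild-type HepG2 cells seeded at 2,000 per well and pre-incubated 5 hr.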

[17] = Caspase-3/7 induction in CHO-K1 cells by small molecules, qHTS cell viability counter screen (AID 1346979); note: nearly all actives have a fitted effect of over 35% in size; note: potency is the fitted concentration of half-maximal effect
Outline: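 CellTiter-Fluor viability check, qHTS format: wild-type CHO-K1, 16hr compound treatment, 1hr reagent incubation, fluorescence read.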

[18] = Caspase-3/7 induction in CHO-K1 cells by small molecules, qHTS assay (AID 1346980); note: nearly all actives have a fitted effect of over 15% in size
Outline: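 Luminescent Caspase-Glo 3/7 read (30min, room temperature) quantified apoptosis induction. Cells were wild-type CHO-K1, treated with compound for 17hr at 37 C and 5% CO2.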

[19] = target: Androgen receptor (Homo sapiens) (UniProt P10275); assay: qHTS assay to identify small molecule agonists of the androgen receptor (AR) signaling pathway in the presence of an antagonist (AID 1259381; calls by dose curve; note: nearly all actives have a fitted effect of over 15% in size; note: potency is the fitted concentration of half-maximal effect)
Chain of Androgen receptor (Homo sapiens) (P10275 whole entry, looked up): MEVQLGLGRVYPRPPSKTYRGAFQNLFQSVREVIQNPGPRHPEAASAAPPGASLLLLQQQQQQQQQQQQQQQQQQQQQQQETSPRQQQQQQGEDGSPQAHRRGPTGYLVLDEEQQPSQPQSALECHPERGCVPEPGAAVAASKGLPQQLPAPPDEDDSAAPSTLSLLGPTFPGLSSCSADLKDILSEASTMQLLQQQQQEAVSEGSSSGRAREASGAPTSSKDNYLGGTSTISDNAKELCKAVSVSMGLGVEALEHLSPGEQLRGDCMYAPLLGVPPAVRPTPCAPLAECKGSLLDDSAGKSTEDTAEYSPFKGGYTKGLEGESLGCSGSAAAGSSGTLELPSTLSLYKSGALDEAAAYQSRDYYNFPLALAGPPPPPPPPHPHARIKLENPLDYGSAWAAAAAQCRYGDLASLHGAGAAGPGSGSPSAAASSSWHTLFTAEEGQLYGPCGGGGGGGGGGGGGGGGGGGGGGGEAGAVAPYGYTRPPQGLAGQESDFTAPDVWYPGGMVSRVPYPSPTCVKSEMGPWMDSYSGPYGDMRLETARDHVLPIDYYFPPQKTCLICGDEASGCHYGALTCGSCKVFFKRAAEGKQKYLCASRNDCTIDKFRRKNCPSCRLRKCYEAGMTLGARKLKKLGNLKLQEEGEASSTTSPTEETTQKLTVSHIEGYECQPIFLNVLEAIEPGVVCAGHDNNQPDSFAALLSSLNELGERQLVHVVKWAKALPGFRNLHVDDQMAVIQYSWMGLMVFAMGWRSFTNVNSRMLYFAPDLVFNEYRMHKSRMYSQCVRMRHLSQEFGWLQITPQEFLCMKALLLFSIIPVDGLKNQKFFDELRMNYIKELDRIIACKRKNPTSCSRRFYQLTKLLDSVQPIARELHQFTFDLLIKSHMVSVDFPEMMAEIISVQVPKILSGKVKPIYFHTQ
Outline: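 Cells are MDA-kb2 (human breast carcinoma, MMTV-luc, AR/GR responsive). Nilutamide is present at 3.0uM final throughout; compounds are added at 15 concentrations and incubated 16hr at 37C before ONE-Glo luminescence detection.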

[20] = qHTS assay to identify small molecule agonists of the TGF-beta/Smad signaling pathway (AID 1346859; active = well fitted activation curve with a large enough effect in the signal ratio in the repeat runs, not every such curve was filed as active; the % refers to the signal ratio; note: series mostly up to about 77 µM)
Outline: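 Each well held 4,000 SBE-bla HEK 293T cells incubated overnight before compound addition; 5 hr later the cleavable FRET substrate went on for 2 hr at room temperature, and fluorescence was read at two emissions.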

Measured: Potency

C=CCOC(=O)c1ccccc1C(=O)OCC=C
not listed: [19] | [20]
inactive: all other assays above

CC1CCC(C(C)C)C(O)C1 (configuration not stated)
not listed: [3]
inactive: all other assays above

O=C(O)c1cc(=O)c2c(OCC(O)COc3cccc4oc(C(=O)O)cc(=O)c34)cccc2o1
not listed: [13] | [14] | [16] | [19] | [20]
inactive: all other assays above

CC(=O)Nc1ccccc1
not listed: [16] | [19]
inactive: all other assays above

CC1=C(C)S(=O)(=O)CCS1(=O)=O
not listed: [4] | [5] | [9] | [11] | [15] | [17]
inactive: all other assays above

CCCCN(CCCC)CCCC
not listed: [19]
inactive: all other assays above

c1ccc(OCCOc2ccccc2)cc1
not listed: [11] | [13] | [14] | [16] | [19]
inactive: all other assays above

C[C@H]1C[C@@H]2[C@H]([C@@H](O)C[C@@]3(C)[C@H]2CC[C@]3(O)C(=O)CO)[C@@]2(C)C=CC(=O)C=C12
active: [19] 54.5 nM and 59.6 nM | [7] 48.6 µM
not listed: [3] | [4] | [5] | [8] | [11] | [13] | [14]
inactive: all other assays above

C[Si](O[Si](C)(C)C)O[Si](C)(C)C
not listed: [3]
inactive: all other assays above

O=C(O)c1ccccc1C(c1ccc(O)cc1)c1ccc(O)cc1
not listed: [16]
inactive: all other assays above

CCc1cccc(C)c1N
not listed: [5]
inactive: all other assays above

CC(O)COCC(C)O (configuration not stated)
not listed: [13] | [14] | [19] | [20]
inactive: all other assays above

Nc1cc([N+](=O)[O-])ccc1O
active: [6] 43.3 µM and 27.2 µM | [15] 39.8 µM and 54.2 µM | [17] 54.5 µM and 60.8 µM
not listed: [3] | [5]
inactive: all other assays above

COc1cc(Cc2cnc(N)nc2N)cc(OC)c1OC
5.43 µM (active) and inactive: [7]
not listed: [11] | [19]
inactive: all other assays above

O=C=NCCCCCCN=C=O
53.3 µM (active) and inactive: [17]
not listed: [19] | [20]
inactive: all other assays above

Cc1cc(C)c(C)cc1C
not listed: [11] | [19]
inactive: all other assays above

C#CCN(C)Cc1ccccc1
not listed: [19] | [20]
inactive: all other assays above

O=S1(=O)CC=CC1
39.8 µM (active) and inactive: [15]
29.6 µM (active) and inactive: [17]
not listed: [16] | [19] | [20]
inactive: all other assays above

CCCCCCCCCC
not listed: [13] | [14] | [19]
inactive: all other assays above

CC1=CCC2CC1C2(C)C (configuration not stated)
not listed: [19]
inactive: all other assays above

CCCCCC1=CCCC1=O
not listed: [19] | [20]
inactive: all other assays above

O=C(O)c1ccc2c(c1)C(=O)OC2=O
inactive: all assays above

C=C(C)C(=O)Nc1ccc(Cl)c(Cl)c1
active: [1] 55 µM and 54.3 µM | [8] 24.6 µM and 48.4 µM
not listed: [17] | [19]
inactive: all other assays above

CCCCCCCCCCCCS
not listed: [16] | [19]
inactive: all other assays above

FC(F)(F)c1ccc(Cl)c(Cl)c1
inactive: all assays above

CCOC(=O)NNc1nncc2ccccc12
not listed: [13] | [14] | [19] | [20]
inactive: all other assays above

CC(=O)c1ccccc1
not listed: [19]
inactive: all other assays above

Cc1ccc(N(C)C)cc1
not listed: [5] | [20]
inactive: all other assays above

CC(c1cc2ccccc2s1)N(O)C(N)=O (configuration not stated)
not listed: [4] | [5]
inactive: all other assays above

From PubChem BioAssay (Tox21)
